The values that follow come from PubChem BioAssay (Tox21).

Results filed as inconclusive are left out. Active and inactive are the calls of the source. Unless noted, the call rests on the fitted dose curve.

Assay [1] can be described thus: Nuclear factor erythroid 2-related factor 2/antioxidant responsive element (Nrf2/ARE) small molecule agonists: qHTS cell viability counter screen in human keratinocytes (AID 1919968; active means well fitted curve in the direction sought with a large enough effect in the repeat runs; an effect the other way counts as inactive or inconclusive; further: nearly all actives have a fitted effect of over 55% in size; further: potency means the concentration at half of the fitted maximal effect). The method, boiled down:
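Seed 1,500 KeratinoSens cells per well, then incubate 5 h at 37 C/5% CO2. Add compounds in DMSO and incubate 23 h. Add CellTiter-Fluor, wait 1 h and read fluorescence.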
On the technique in general: Quantitative high-throughput screening tests each substance at several concentrations.

Assay [2] in a line: Nuclear factor erythroid 2-related factor 2/antioxidant responsive element (Nrf2/ARE) small molecule agonists: luciferase reporter gene qHTS assay in human keratinocytes (AID 1919969). Further: nearly all actives have a fitted effect of over 35% in size. Further: potency means the concentration at half of the fitted maximal effect. Background: A reporter such as luciferase makes a cellular process visible.
Assay [3] deals with Gonadotropin-releasing hormone receptor (Homo sapiens) (UniProt P30968). The assay is described as follows: Human gonadotropin-releasing hormone receptor (GnRHR) small molecule agonists, calcium flux assay in GnRHR-HEK293 cells (AID 1920063). Further: nearly all actives have a fitted effect of over 35% in size. In outline: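 Cells: HEK293 stably expressing human GnRHR. Steps: overnight (18 h) culture, 1 h calcium dye loading at 37 C, compound addition, kinetic fluorescence read at 480/540 nm. Each compound tested at 15 concentrations in triplicate.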
For orientation: Calcium flux is commonly read through the fluorescence of an indicator in the cells.

Assay [4] addresses KiSS-1 receptor (Homo sapiens) (UniProt Q969F8). The assay can be described thus: Human kisspeptin (KISS1R) small molecule agonists, calcium flux assay in KISS1R-HEK293 cells (AID 1920064; active means well fitted curve in the direction sought with a large enough effect in the repeat runs; an effect the other way counts as inactive or inconclusive). The method, boiled down:
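Cells plated and incubated 18 h; dye added, 1 h at 37 C; compounds in DMSO pinned in; signal read at 480/540 nm every second for 3 min. Each compound tested at 15 concentrations in triplicate.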

Assay [5] can be described thus: G protein-coupled receptor (GPCR) small molecule agonists, calcium flux assay: HEK293 wild type cell line counter screen (AID 1920065). The method, boiled down: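 Counter-screen of the Tox21 10K library for non-specific calcium release: dye-loaded cells received compounds in DMSO and were monitored by kinetic fluorescence (480/540 nm, 3 min). Fifteen concentrations, run in triplicate.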

Assay [6] is described as follows: p53 small molecule agonists, cell-based qHTS assay with human liver microsomes (AID 1963577). The method, boiled down: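 p53RE-bla reporter cells were pre-incubated 5 h at 37 C, then treated with compounds plus human liver microsomes (0.5 mg/mL final) and NADPH (0.5 mg/mL final) for 16 h at 37 C. Beta-lactamase activity was read by LiveBLAzer fluorescence after 2 h at room temperature.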

Assay [7] can be described thus: p53 small molecule agonists, cell-based qHTS assay with rat liver microsomes: qHTS cell viability counter screen (AID 1963580). Further: nearly all actives have a fitted effect of over 45% in size. In outline:
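p53RE-bla HCT-116 cells (4,000/well) rested 5 h at 37 C, then given Tox21 compounds in DMSO with rat liver microsomes (0.5 mg/mL final) plus NADPH (0.5 mg/mL final) for 16 h at 37 C. Viability read by CellTiter-Glo luminescence after 30 min at room temperature.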

Assay [8] can be described thus: p53 small molecule agonists, cell-based qHTS assay: qHTS cell viability counter screen (AID 1963581). Further: nearly all actives have a fitted effect of over 45% in size. The method, boiled down: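 Cells: HCT-116 with p53 response element-driven beta-lactamase. Treatment: 16 h, 37 C, compounds in DMSO. Read: CellTiter-Glo luminescence after 30 min RT.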
The nature of assay [9]: p53 small molecule agonists, cell-based qHTS assay (AID 1963582; active means well fitted activation curve with a large enough effect in the signal ratio in the repeat runs, not every such curve was filed as active; the % refers to the signal ratio). The method, boiled down: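 Quantitative HTS in p53RE-bla cells: after a 5 h settling period, compounds delivered in DMSO were left on cells for 16 h at 37 C, and reporter induction was measured as fluorescence following 2 h substrate loading.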
In assay [10] the target is 5-hydroxytryptamine receptor 2A (Homo sapiens) (UniProt P28223). The assay is described as follows: 5-hydroxytryptamine receptor 2A (HTR2A) small molecule antagonists, cell-based qHTS assay (AID 1963586). Further: nearly all actives have a fitted effect of over 45% in size. In outline:
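Antagonist-mode intracellular calcium assay: DOI (4 nM) added after 5 min compound pre-incubation at room temperature to dye-loaded HTR2A-CHO cells. Fluorescence followed for 3 min, sampled every second.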

Assay [11] has the same target. The assay can be described thus: 5-hydroxytryptamine receptor 2A (HTR2A) small molecule agonists, cell-based qHTS assay (AID 1963587). Further: nearly all actives have a fitted effect of over 30% in size. Further: potency means the concentration at half of the fitted maximal effect. In outline:
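HTR2A-CHO cells, plated 18 h at 37 C/5% CO2, dye-loaded 1 h at 37 C; compounds in DMSO added by pin tool (agonist mode). Intracellular calcium flux read as kinetic fluorescence on FDSS over 2 min at 1 s intervals.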

Assay [12] addresses Muscarinic acetylcholine receptor M1 (Homo sapiens) (UniProt P11229). The assay can be described thus: Cholinergic receptor muscarinic 1 (CHRM1) small molecule antagonists, cell-based qHTS assay (AID 1963588). Further: nearly all actives have a fitted effect of over 40% in size. The method, boiled down:
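CHRM1-CHO calcium-flux assay, antagonist mode. Cells were seeded 18 h, dye-loaded 1 h at 37 C and given compound for 5 min at RT, then acetylcholine was added at 50nM. FDSS fluorescence was read 3 min; 15 concentrations, three runs.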

Assay [13] has the same target. The assay can be described thus: Cholinergic receptor muscarinic 1 (CHRM1) small molecule agonists, cell-based qHTS assay (AID 1963589). Further: nearly all actives have a fitted effect of over 35% in size. In outline:
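Agonist-mode qHTS in CHO cells stably carrying human muscarinic M1. Intracellular calcium is tracked by fluorescence every second after compound transfer; each compound runs at 15 concentrations in three independent runs.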

Assay [14] in a line: cAMP Responsive Elements (CRE) small molecule agonists, cell-based qHTS assay (AID 1963590). In outline:
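Agonist mode qHTS in CRE-bla HEK 293T cells: compounds dosed from DMSO for 3 h at 37 C/5% CO2, followed by LiveBLAzer B/G FRET substrate for 2 h at room temperature.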

The nature of assay [15]: cAMP Responsive Elements (CRE) small molecule antagonists, cell-based qHTS assay (AID 1963591; active means well fitted inhibition curve with a large enough effect in the signal ratio in the repeat runs, not every such curve was filed as active; the % refers to the signal ratio). The method, boiled down:
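Antagonist mode: test compounds are co-incubated with the adenylyl cyclase activator NKH477 (0.25 uM final) on CRE-bla HEK293T cells for 3 h at 37 °C, followed by LiveBLAzer substrate loading.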

Assay [16] deals with D(2) dopamine receptor (Homo sapiens) (UniProt P14416). The assay is described as follows: Dopamine D2 receptor (DRD2) small molecule antagonists, cell-based qHTS assay (AID 1963595; active means well fitted inhibition curve with a large enough effect in the signal ratio in the repeat runs, with a control signal flat; the % refers to the signal ratio). The method, boiled down:
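Human DRD2 antagonist qHTS measuring cAMP by HTRF. The cells are exposed to compound for 10 min, then to NKH477 (200 nM) and quinpirole (12 nM) for 30 min at RT, with Ro20-1724 (0.1 mM) present throughout.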

Assay [17] concerns the target Beta-2 adrenergic receptor (Homo sapiens) (UniProt P07550). The assay can be described thus: Adrenergic beta2 receptor (ADRB2) small molecule agonists, cell-based qHTS assay (AID 1963593).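 Further: CHO cells stably overexpressing human ADRB2.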 The method, boiled down:
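CHO cells stably over-expressing ADRB2 were plated overnight at 37C, then dosed with compounds plus a stimulation mix containing 100uM IBMX and 25uM Ro-20-1724 for 0.5hr at room temperature. cAMP was measured by HTRF competition, 1hr.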

The target of assay [18] is D(2) dopamine receptor (Homo sapiens) (UniProt P14416). The assay can be described thus: Dopamine D2 receptor (DRD2) small molecule agonists, cell-based qHTS assay (AID 1963594). Further: nearly all actives have a fitted effect of over 35% in size. The method, boiled down: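 HEK293 cells stably expressing DRD2 were cultured 24 h at 37 C, then given Ro20-1724 (0.1 mM final) and compounds for 10 min at room temperature. NKH477 (200nM) was then added for 30 min. cAMP was read by HTRF.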

The target of assay [19] is Beta-2 adrenergic receptor (Homo sapiens) (UniProt P07550). The assay can be described thus: Adrenergic beta2 receptor (ADRB2) small molecule antagonists, cell-based qHTS assay (AID 1963592). Further: series mostly up to about 92 µM; nearly all actives have a fitted effect of over 50% in size. In outline:
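Cells (CHO, stable ADRB2 overexpression) incubated 18-20hr at 37C; compounds added from DMSO; agonist mix (1nM isoproterenol, 100uM IBMX, 25uM Ro-20-1724) added; 0.5hr RT; d2-cAMP and anti-cAMP-cryptate added; 1hr RT; 665/615 nm read.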

Sequence of Beta-2 adrenergic receptor (Homo sapiens) (P07550 whole entry, looked up): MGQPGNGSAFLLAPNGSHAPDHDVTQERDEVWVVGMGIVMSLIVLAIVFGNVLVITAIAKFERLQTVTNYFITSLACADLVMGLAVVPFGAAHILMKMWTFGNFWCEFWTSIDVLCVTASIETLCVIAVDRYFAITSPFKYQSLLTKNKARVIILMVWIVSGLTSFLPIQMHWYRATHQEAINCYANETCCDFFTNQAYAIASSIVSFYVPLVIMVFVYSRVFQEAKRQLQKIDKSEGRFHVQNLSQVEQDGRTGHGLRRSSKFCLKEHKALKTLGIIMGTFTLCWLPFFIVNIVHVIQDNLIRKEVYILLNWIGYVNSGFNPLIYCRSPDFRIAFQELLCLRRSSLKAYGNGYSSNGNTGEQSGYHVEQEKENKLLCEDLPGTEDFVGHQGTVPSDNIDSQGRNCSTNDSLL
Sequence of Muscarinic acetylcholine receptor M1 (Homo sapiens) (P11229 whole entry, looked up): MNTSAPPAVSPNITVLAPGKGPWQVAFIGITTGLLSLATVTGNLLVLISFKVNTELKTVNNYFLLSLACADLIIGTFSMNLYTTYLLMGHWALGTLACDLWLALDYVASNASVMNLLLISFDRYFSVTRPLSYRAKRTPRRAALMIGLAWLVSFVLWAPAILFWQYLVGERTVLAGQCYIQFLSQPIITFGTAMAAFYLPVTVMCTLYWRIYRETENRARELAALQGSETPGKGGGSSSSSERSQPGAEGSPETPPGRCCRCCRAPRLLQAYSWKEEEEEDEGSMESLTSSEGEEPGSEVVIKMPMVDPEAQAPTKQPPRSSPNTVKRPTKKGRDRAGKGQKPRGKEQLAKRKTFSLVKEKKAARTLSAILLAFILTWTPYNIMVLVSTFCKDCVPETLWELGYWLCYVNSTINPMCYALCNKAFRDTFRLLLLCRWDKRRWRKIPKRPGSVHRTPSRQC
Sequence of D(2) dopamine receptor (Homo sapiens) (P14416 whole entry, looked up): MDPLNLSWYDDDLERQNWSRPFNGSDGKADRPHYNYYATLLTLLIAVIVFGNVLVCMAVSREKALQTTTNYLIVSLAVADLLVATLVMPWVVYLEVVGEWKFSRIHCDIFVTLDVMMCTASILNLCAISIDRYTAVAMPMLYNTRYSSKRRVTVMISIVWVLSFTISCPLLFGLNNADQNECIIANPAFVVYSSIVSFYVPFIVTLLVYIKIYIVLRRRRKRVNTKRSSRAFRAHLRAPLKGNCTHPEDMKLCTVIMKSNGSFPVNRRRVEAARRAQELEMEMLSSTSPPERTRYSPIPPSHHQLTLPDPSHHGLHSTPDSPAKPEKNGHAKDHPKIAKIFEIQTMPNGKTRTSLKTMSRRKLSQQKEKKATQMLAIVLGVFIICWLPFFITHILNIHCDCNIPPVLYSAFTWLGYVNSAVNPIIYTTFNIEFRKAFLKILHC
Sequence of 5-hydroxytryptamine receptor 2A (Homo sapiens) (P28223 whole entry, looked up): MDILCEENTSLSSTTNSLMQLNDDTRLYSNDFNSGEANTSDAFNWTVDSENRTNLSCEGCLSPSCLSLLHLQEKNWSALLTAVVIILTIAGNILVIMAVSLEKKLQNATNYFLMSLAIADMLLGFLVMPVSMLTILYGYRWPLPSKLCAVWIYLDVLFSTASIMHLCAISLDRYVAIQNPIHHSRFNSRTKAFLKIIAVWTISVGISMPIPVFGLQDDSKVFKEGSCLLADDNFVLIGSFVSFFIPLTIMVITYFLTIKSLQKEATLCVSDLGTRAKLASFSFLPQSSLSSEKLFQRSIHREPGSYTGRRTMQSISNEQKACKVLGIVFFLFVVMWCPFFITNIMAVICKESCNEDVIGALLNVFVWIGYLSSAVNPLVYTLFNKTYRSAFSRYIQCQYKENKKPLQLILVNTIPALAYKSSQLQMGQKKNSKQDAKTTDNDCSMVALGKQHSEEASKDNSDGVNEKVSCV
Sequence of Gonadotropin-releasing hormone receptor (Homo sapiens) (P30968 whole entry, looked up): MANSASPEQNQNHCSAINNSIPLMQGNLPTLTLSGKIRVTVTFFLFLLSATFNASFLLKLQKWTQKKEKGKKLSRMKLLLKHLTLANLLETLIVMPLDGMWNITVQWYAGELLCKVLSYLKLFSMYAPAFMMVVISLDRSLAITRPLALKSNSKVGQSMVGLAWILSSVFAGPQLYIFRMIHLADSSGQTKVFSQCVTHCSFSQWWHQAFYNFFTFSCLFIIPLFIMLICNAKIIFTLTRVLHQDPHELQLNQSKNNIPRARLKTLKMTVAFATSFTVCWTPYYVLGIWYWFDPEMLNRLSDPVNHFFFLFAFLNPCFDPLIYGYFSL
Sequence of KiSS-1 receptor (Homo sapiens) (Q969F8 whole entry, looked up): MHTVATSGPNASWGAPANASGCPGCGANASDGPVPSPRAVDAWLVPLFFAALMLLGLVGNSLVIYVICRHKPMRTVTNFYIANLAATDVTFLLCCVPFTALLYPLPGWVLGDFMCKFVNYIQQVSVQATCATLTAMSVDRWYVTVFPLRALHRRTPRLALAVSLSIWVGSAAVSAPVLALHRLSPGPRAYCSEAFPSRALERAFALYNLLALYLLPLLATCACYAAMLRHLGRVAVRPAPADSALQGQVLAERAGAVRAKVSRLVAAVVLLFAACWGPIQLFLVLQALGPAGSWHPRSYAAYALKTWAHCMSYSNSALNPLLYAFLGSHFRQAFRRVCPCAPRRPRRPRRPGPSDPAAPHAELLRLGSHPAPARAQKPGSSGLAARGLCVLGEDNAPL

Regarding `CCN(CC)C(=O)Nc1ccc(OCC(O)CNC(C)(C)C)c(C(C)=O)c1` (stereo not drawn), the Potency entry in assay [1], in [2], in assay [3], in assay [6], in [7] and in assay [8] was “inactive” in each case. Also, the Potency result in assay [9], in assay [10], in assay [11], in assay [12], in [13] and in assay [14] was “inactive” in each case. The Potency result in assay [15] and in assay [16] was “inactive” throughout. Further, the result in assay [4] and in [5] was inactive.
For the compound `C1CCN(CN2CCCCC2)CC1`, the Potency entry in [1], in assay [2], in assay [3], in assay [6], in [7] and in assay [10] was “inactive” in each case. Besides, the Potency result in [11], in assay [12], in assay [13], in assay [14], in [15] and in assay [17] was “inactive” in each case. The Potency entry in assay [16] was “inactive”. Also, the result in assay [4] and in assay [5] was inactive.
Consider `CC(=O)Nc1ccc(OCC(O)CNC(C)C)cc1` (stereo not drawn), for which the Potency result in assay [1], in [2], in [3], in [6], in [7] and in assay [8] was “inactive” throughout. The Potency entry in assay [9], in [11], in assay [12], in assay [13], in assay [14] and in [15] was “inactive” throughout. The Potency entry in assay [18] and in [16] was “inactive” in each case. Moreover, the outcome in [4] and in assay [5] was inactive.
Regarding `CCCSS/C(CCO)=C(\C)N(C=O)Cc1cnc(C)nc1N`, the Potency entry in assay [1], in assay [3], in [6], in [7], in [10] and in assay [11] was “inactive” each time. In addition, the Potency entry in assay [12], in [14], in assay [15], in [19], in assay [17] and in assay [18] was “inactive” each time. For the same compound, the Potency entry in assay [16] was “inactive”. Moreover, in assay [2], the Potency is 29.8 µM (active). Also, the result in [4] and in assay [5] was inactive.
Consider `CCOC(=O)N1CCC(n2c(=O)[nH]c3cc(Cl)ccc32)CC1`, for which the Potency result in assay [1], in assay [2], in assay [3], in [6], in [7] and in assay [8] was “inactive” throughout. For the same compound, the Potency entry in assay [10], in assay [12], in assay [13], in assay [19] and in assay [18] was “inactive” throughout. For the same compound, the outcome in assay [4] and in [5] was inactive.
Take `Cc1ccc(O)cn1`: the Potency result in [1], in assay [2], in assay [3], in assay [6], in assay [7] and in [9] was “inactive” throughout. The Potency result in assay [10], in [11], in assay [12], in assay [13], in [14] and in assay [15] was “inactive” each time. The Potency entry in [19], in assay [18] and in assay [16] was “inactive” each time. Moreover, the result in assay [4] and in assay [5] was inactive.
Take `Clc1cc(Cl)c(Cl)nc1Cl`: the Potency result in [1], in assay [2], in assay [3], in [6], in assay [7] and in [8] was “inactive” each time. For the same compound, the Potency entry in assay [9], in assay [12], in assay [13], in assay [14], in assay [15] and in assay [19] was “inactive” each time. The Potency entry in assay [18] and in assay [16] was “inactive” throughout. Moreover, the result in assay [4] and in assay [5] was inactive. For the same compound, the Potency in [11] is 24.6 µM (active).
For the compound `Cc1c(C)c2c(c(C)c1OC(=O)CCC(=O)OCCO)CC[C@@](C)(CCC[C@H](C)CCC[C@H](C)CCCC(C)C)O2`, the Potency in [1] is 26.6 µM (active). The Potency entry in [2], in assay [3], in assay [6], in [7], in [9] and in assay [10] was “inactive” throughout. Moreover, the Potency result in assay [13], in [19], in assay [18] and in assay [16] was “inactive” in each case. In addition, the outcome in assay [4] and in [5] was inactive.
